Test results reported in PubChem BioAssay (EPA / NIEHS).
Several values for one entry are separate records, joined by “and”; a condition that tells them apart may be missing. Identical values can stand only once. The source holds several records for some structures; these can differ, active in one and inactive in another. Activity calls are given as the source filed them. The calls were made as follows: active = hit-call score of the fitted dose curve at least 0.9, where 1 is the maximum; inactive = score below 0.9.

What was measured:
[1] = read-out: Interleukin-6 (IL6), IL6 (gene 3569); assay: BSK_CASM3C_IL6: BioMAP Diversity Plus: CASM3C Assay for Interleukin-6 (IL6) Biomarker Activity for (AID 2283040); settings: primary human coronary artery smooth muscle cells; actives raise or lower the signal
[2] = read-out: Tissue plasminogen activator (tPA), PLAT (gene 5327); assay: BSK_BE3C_tPA: BioMAP Diversity Plus: BE3C Assay for Tissue plasminogen activator (tPA) Biomarker Activity (AID 2283041); settings: primary human bronchial epithelial cells; actives raise or lower the signal
How it was run: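 Human primary bronchial epithelial cells were dosed with chemical and tPA biomarker levels measured by ELISA 24 hours later. Activity was fitted bidirectionally against DMSO as negative control and baseline.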

[3] = read-out: Interleukin-8 (IL8), CXCL8 (gene 3576); assay: BSK_CASM3C_IL8: BioMAP Diversity Plus: CASM3C Assay for Interleukin-8 (IL8) Biomarker Activity (AID 2283042); settings: primary human coronary artery smooth muscle cells; actives raise or lower the signal;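 also: IL-8 protein level quantified by ELISA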
[4] = read-out: Human Leukocyte Antigen - DR isotype (HLADR), HLA-DRA (gene 3122); assay: BSK_CASM3C_HLADR: BioMAP Diversity Plus: CASM3C Assay for Human Leukocyte Antigen - DR isotype (HLADR) Biomarker Activity (AID 2283043); settings: primary human coronary artery smooth muscle cells; actives raise or lower the signal;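 also: cell-surface HLA-DR protein level quantified by ELISA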
[5] = read-out: Macrophage colony-stimulating factor (MCSF), CSF1 (gene 1435); assay: BSK_CASM3C_MCSF: BioMAP Diversity Plus: CASM3C Assay for Macrophage colony-stimulating factor (MCSF) Biomarker Activity (AID 2283044); settings: primary human coronary artery smooth muscle cells; actives raise or lower the signal;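 also: M-CSF protein amount quantified by ELISA after 24 h exposure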
[6] = read-out: Low-density lipoprotein receptor (LDLR), LDLR (gene 3949); assay: BSK_CASM3C_LDLR: BioMAP Diversity Plus: CASM3C Assay for Low-density lipoprotein receptor (LDLR) Biomarker Activity (AID 2283045); settings: primary human coronary artery smooth muscle cells; actives raise or lower the signal;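 also: LDLR protein level on the cell surface quantified by ELISA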
[7] = read-out: Monocyte Chemoattractant Protein-1 (MCP1), CCL2 (gene 6347); assay: BSK_CASM3C_MCP1: BioMAP Diversity Plus: CASM3C Assay for Monocyte Chemoattractant Protein-1 (MCP1) Biomarker Activity (AID 2283046); settings: primary human coronary artery smooth muscle cells; actives raise or lower the signal;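 also: MCP-1 level quantified by ELISA 24 h after dosing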
[8] = BSK_CASM3C_Proliferation: Cell Proliferation Assessment in the BioMAP Diversity Plus: CASM3C Assay (AID 2283047); settings: primary human coronary artery smooth muscle cells;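 also: sulforhodamine B total protein stain as relative cell number at 560 nm; sub-confluent cells exposed 48 h before staining; fitted both ways against DMSO so gain or loss of cell number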
[9] = read-out: Monokine induced gamma interferon (MIG), CXCL9 (gene 4283); assay: BSK_CASM3C_MIG: BioMAP Diversity Plus: CASM3C Assay for Monokine induced gamma interferon (MIG) Biomarker Activity (AID 2283048); settings: primary human coronary artery smooth muscle cells; actives raise or lower the signal;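 also: MIG protein level measured by ELISA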
[10] = read-out: serum amyloid A (SAA), SAA1 (gene 6288); assay: BSK_CASM3C_SAA: BioMAP Diversity Plus: CASM3C Assay for serum amyloid A (SAA) Biomarker Activity (AID 2283049); settings: primary human coronary artery smooth muscle cells; actives raise or lower the signal;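 also: SAA protein level quantified by ELISA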
[11] = BSK_CASM3C_SRB: Viability Assessment in the BioMAP Diversity Plus: CASM3C Assay (AID 2283050); settings: primary human coronary artery smooth muscle cells;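 also: total protein by SRB staining as cytotoxicity measure in parallel cultures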
[12] = read-out: Thrombomodulin, THBD (gene 7056); assay: BSK_CASM3C_Thrombomodulin: BioMAP Diversity Plus: CASM3C Assay for Thrombomodulin Biomarker Activity (AID 2283051); settings: primary human coronary artery smooth muscle cells; actives raise or lower the signal;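 also: thrombomodulin protein level measured by ELISA 24 h after dosing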
[13] = read-out: Tissue Factor, F3 (gene 2152); assay: BSK_CASM3C_TissueFactor: BioMAP Diversity Plus: CASM3C Assay for Tissue Factor Biomarker Activity (AID 2283052); settings: primary human coronary artery smooth muscle cells; actives raise or lower the signal;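 also: cell surface tissue factor protein level read by ELISA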
[14] = read-out: Interferon-gamma inducible Protein 10 (IP10), CXCL10 (gene 3627); assay: BSK_hDFCGF_IP10: BioMAP Diversity Plus: hDFCGF Assay for Interferon-gamma inducible Protein 10 (IP10) Biomarker Activity (AID 2283053); settings: primary human foreskin fibroblasts; actives raise or lower the signal
How it was run: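 Human foreskin fibroblast primary cells (hDFCGF system) were dosed with chemical and assayed at 24 h; IP-10 measured by ELISA. Activity fitted bidirectionally relative to DMSO negative control as baseline.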

[15] = read-out: Urokinase-type plasminogen activator receptor (uPAR), PLAUR (gene 5329); assay: BSK_CASM3C_uPAR: BioMAP Diversity Plus: CASM3C Assay for Urokinase-type plasminogen activator receptor (uPAR) Biomarker Activity (AID 2283054); settings: primary human coronary artery smooth muscle cells; actives raise or lower the signal;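 also: cell-surface uPAR protein level quantified by ELISA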
[16] = read-out: Vascular cell adhesion molecule 1 (VCAM1), VCAM1 (gene 7412); assay: BSK_CASM3C_VCAM1: BioMAP Diversity Plus: CASM3C Assay for Vascular cell adhesion molecule 1 (VCAM1) Biomarker Activity (AID 2283055); settings: primary human coronary artery smooth muscle cells; actives raise or lower the signal;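 also: VCAM-1 protein level quantified by ELISA on the cells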
[17] = read-out: Collagen III, COL3A1 (gene 1281); assay: BSK_hDFCGF_CollagenIII: BioMAP Diversity Plus: hDFCGF Assay for Collagen III Biomarker Activity (AID 2283056); settings: primary human foreskin fibroblasts; actives raise or lower the signal
How it was run: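 ELISA read-out of collagen III from human skin fibroblast cultures sampled 24 h post-dosing. Values were derived by bidirectional fitting relative to the DMSO vehicle control.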

[18] = read-out: Epidermal growth factor receptor (EGFR), EGFR (gene 1956); assay: BSK_hDFCGF_EGFR: BioMAP Diversity Plus: hDFCGF Assay for Epidermal growth factor receptor (EGFR) Biomarker Activity (AID 2283057); settings: primary human foreskin fibroblasts; actives raise or lower the signal
How it was run: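 Primary human foreskin fibroblasts were exposed to compound for 24 h, after which cell-surface EGFR was quantified by ELISA. Activity was fitted bidirectionally against the DMSO negative control as baseline.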

[19] = read-out: Interleukin-8 (IL8), CXCL8 (gene 3576); assay: BSK_hDFCGF_IL8: BioMAP Diversity Plus: hDFCGF Assay for Interleukin-8 (IL8) Biomarker Activity (AID 2283058); settings: primary human foreskin fibroblasts; actives raise or lower the signal
How it was run: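 Cells used are human skin primary fibroblasts. Chemical is added, cultures run 24 h, then IL-8 is quantified by ELISA, and gain or loss versus DMSO control is fitted in both directions.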

[20] = BSK_hDFCGF_Proliferation: Cell Proliferation Assessment in the BioMAP Diversity Plus: hDFCGF Assay (AID 2283059); settings: primary human foreskin fibroblasts;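 also: curves fitted for both rise and fall of signal versus DMSO baseline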
How it was run: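 This proliferation readout used SRB total-protein staining of human foreskin fibroblasts […], normalized to DMSO with bidirectional curve fitting.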

Measured: AC50

O=S(=O)(OCC(F)(F)F)C(F)(F)C(F)(F)C(F)(F)C(F)(F)F
inactive: [1] | [2] | [3] | [4] | [5] | [6] | [7] | [8] | [9] | [10] | [11] | [12] | [13] | [15] | [16] | [17] | [18] | [19] | [20]
active: [9] 30 µM | [10] 653 nM | [13] 30 µM | [14] 15.9 µM and 16.4 µM | [16] 13.2 µM

OCC(F)(F)C(F)(F)C(F)(F)C(F)(F)C(F)(F)C(F)(F)CO
inactive: all assays above

Cc1cnccn1
active: [8] 196 nM
inactive: all other assays above

OCC(F)(F)C(F)(F)C(F)(F)CO
inactive: all assays above

CCN(CC)c1ccc2c(c1)Oc1cc(N(CC)CC)ccc1C21OC(=O)c2ccccc21
active: [16] 1.98 µM | [17] 10 µM | [20] 10.5 µM
inactive: all other assays above

C=C(C)C(=O)OCC(F)(F)C(F)(F)C(F)(F)C(F)F
inactive: all assays above

CNS(=O)(=O)C(F)(F)C(F)(F)C(F)(F)C(F)(F)C(F)(F)C(F)(F)C(F)(F)C(F)(F)F
inactive: [1] | [3] | [4] | [5] | [6] | [7] | [8] | [9] | [10] | [11] | [12] | [13] | [14] | [15] | [17] | [18] | [19] | [20]
active: [2] 220 nM and 654 nM | [8] 35400 nM | [14] 1.99 µM | [16] 8.2 µM and 1.69 µM

CC1=CC2C3C=CC(C3)C2C1C (centres undefined)
active: [20] 28.2 µM
inactive: all other assays above

OCCCC(F)(F)C(F)(F)C(F)(F)C(F)(F)C(F)(F)C(F)(F)C(F)(F)C(F)(F)F
active: [2] 49.7 µM and 47.2 µM | [3] 38.9 µM and 35.8 µM | [4] 50.3 µM and 50.6 µM | [5] 29.1 µM and 35.6 µM | [6] 43.9 µM and 45.4 µM | [7] 41.6 µM and 42.8 µM | [8] 21 µM and 39.5 µM | [9] 46.8 µM and 44.5 µM | [10] 45.1 µM and 40.2 µM | [11] 32 µM and 48.6 µM | [12] 7.67 µM | [13] 25.4 µM | [14] 9.54 µM and 7.81 µM | [15] 46.1 µM and 51.2 µM | [16] 37.4 µM and 30 µM | [17] 10.7 µM and 9.75 µM | [18] 3.16 µM and 3.2 µM | [19] 15.9 µM and 12 µM | [20] 3.28 µM and 4.77 µM
inactive: [1] | [12] | [13]

NC(O)(C(F)(F)F)C(F)(F)F
active: [5] 43.4 µM
inactive: [1] | [2] | [3] | [4] | [5] | [6] | [7] | [8] | [9] | [10] | [11] | [12] | [13] | [14] | [15] | [16] | [17] | [18] | [19] | [20]
